Reference: the supplement of paper PMC9844399
Structures can show the parent of a compound that is named as a salt.

The molecules below were run on HeLa (assay: nuclear count per well, robust Z-score vs DMSO; higher = more cells (less toxicity)). Details: 10 µM; 6 h.
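Also: Hoechst-stained nuclei counted by automated confocal imaging of four fields per well in 384-well plates, with the robust Z-score based on the per-plate DMSO median and robust SD.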

`CC(C)N(CCC(C(N)=O)(c1ccccc1)c1ccccn1)C(C)C` (stereo unspecified) [Disopyramide] was tested. Which “nuclear count per well” value did it give?
Its value is 0.233.

For `CCCCC[C@@H](/C=C/C=C\C/C=C\C/C=C\CCCC(=O)O)OO`, which “nuclear count per well” value is on record?
The value was -0.172.

Which “nuclear count per well” value does the source give for `NC1CCc2cc(O)c(O)cc2C1` (stereo unspecified) here?
Its value is 0.0305.

How did the “nuclear count per well” value turn out when `N#Cc1nn(-c2c(Cl)cc(C(F)(F)F)cc2Cl)c(N)c1[S+]([O-])C(F)(F)F` (stereo unspecified) [Fipronil] was run?
The value was -0.0952.

For `C=C1[C@@H](C)[C@H]2[C@H](Cc3ccccc3)NC(=O)[C@]23OC(=O)/C=C/[C@H](O)CCC[C@@H](C)C/C=C/[C@H]3[C@@H]1O` [Cytochalasin B from Drechslera dematioidea], which “nuclear count per well” value is on record?
The value was -4.96.

With `CCCCC[C@@H](/C=C/C=C\CCCCCCCC(=O)O)OO` as the molecule, how does the “nuclear count per well” value read?
The value was 0.158.

`CC1(C)C(C=C(Cl)Cl)C1C(=O)OC(C#N)c1cccc(Oc2ccccc2)c1` (stereo unspecified) [Cypermethrin] was tested. Which “nuclear count per well” value did it give?
Its value is 0.381.

Which “nuclear count per well” value does the source give for `O=C1C=CC(=O)c2c(O)cccc21` [Juglone] here?
Its value is 0.315.

For `NCC1(CC(=O)O)CCCCC1` [Gabapentin], which “nuclear count per well” value is on record?
Its value is 0.315.

How did the “nuclear count per well” value turn out when `NCC(CC(=O)O)c1ccc(Cl)cc1` (stereo unspecified) was run?
Its value is 0.824.

For `CC[C@@H]1/C=C/C=C/C[C@H](C)[C@H](O)[C@](C)(O)C(=O)[C@H](C)[C@@H](O)[C@H](C)C(=O)[C@H](C)[C@@H](O)[C@H](C)/C=C/C(=O)O[C@H]2[C@@H](C)[C@@H](CC1)O[C@@]1(CC[C@@H](C)[C@@H](C[C@H](C)O)O1)[C@@H]2C` [Oligomycin A], which “nuclear count per well” value is on record?
The value was 0.149.

How did the “nuclear count per well” value turn out when `CCCCCCCCCCCCCCCCOCC(COP(=O)([O-])OCC[N+](C)(C)C)OC(C)=O` (stereo not drawn) [Enantio-PAF C16] was run?
Its value is -0.712.

Which “nuclear count per well” value does the source give for `CC(C)[C@@H]1NC(=O)[C@H](C)OC(=O)[C@@H](C(C)C)NC(=O)[C@@H](C(C)C)OC(=O)[C@H](C(C)C)NC(=O)[C@H](C)OC(=O)[C@@H](C(C)C)NC(=O)[C@@H](C(C)C)OC(=O)[C@H](C(C)C)NC(=O)[C@H](C)OC(=O)[C@@H](C(C)C)NC(=O)[C@@H](C(C)C)OC1=O` [Valinomycin] here?
Its value is -0.196.

How did the “nuclear count per well” value turn out when `CC(O)(CS(=O)(=O)c1ccc(F)cc1)C(=O)Nc1ccc(C#N)c(C(F)(F)F)c1` (stereo unspecified) [Bicalutamide] was run?
The value was 0.14.

Which “nuclear count per well” value does the source give for `CN(C)C(=O)Oc1cc(OC(=O)N(C)C)cc(C(O)CNC(C)(C)C)c1` (stereo unspecified) [Bambuterol hydrochloride] here?
The value was -0.623.

With `Clc1ccc(C2CC3CCC2N3)cn1` (stereo unspecified) as the molecule, how does the “nuclear count per well” value read?
Its value is -0.873.

For `NCC(CC(=O)O)c1ccc(Cl)cc1` (stereo unspecified) [Baclofen], which “nuclear count per well” value is on record?
Its value is -0.529.

With `CCCC(C)(COC(N)=O)COC(N)=O` [Meprobamate (Schedule Iv)] as the molecule, how does the “nuclear count per well” value read?
Its value is -0.753.

For `CN1C[C@H](C(=O)N[C@]2(C)O[C@@]3(O)[C@@H]4CCCN4C(=O)[C@H](Cc4ccccc4)N3C2=O)C[C@@H]2c3cccc4[nH]cc(c34)C[C@H]21` [Dihydroergotamine Mesylate], which “nuclear count per well” value is on record?
The value was 0.685.

How did the “nuclear count per well” value turn out when `C[C@]1(O)CC[C@H]2[C@@H]3CCC4=CC(=O)CC[C@]4(C)[C@@]3(F)[C@@H](O)C[C@@]21C` [Fluoxymesterone] was run?
The value was -0.818.

`CN1CCN(C(=O)O[C@H]2c3nccnc3C(=O)N2c2ccc(Cl)cn2)CC1` [Eszopiclone] was tested. Which “nuclear count per well” value did it give?
Its value is 0.525.

For `CCOC(=O)CC(SP(=S)(OC)OC)C(=O)OCC` (stereo unspecified) [Malathion], which “nuclear count per well” value is on record?
The value was 0.119.

With `C[C@@H](CN1CCC(n2c(=O)[nH]c3cc(Br)ccc32)CC1)NC(=O)[C@@H]1C[C@H]1c1ccccc1` as the molecule, how does the “nuclear count per well” value read?
The value was -0.101.

Which “nuclear count per well” value does the source give for `O=C1Nc2ccc(Cl)cc2C(c2ccccc2)=NC1O` (stereo unspecified) [Oxazepam] here?
The value was -1.19.

For `O=C(NCCc1ncc(C(F)(F)F)cc1Cl)c1ccccc1C(F)(F)F` [Fluopyram], which “nuclear count per well” value is on record?
The value was -0.448.

`CC(NC(C)(C)C)C(=O)c1cccc(Cl)c1` (stereo unspecified) [Bupropion] was tested. Which “nuclear count per well” value did it give?
The value was 2.38.

How did the “nuclear count per well” value turn out when `CCCCCCC(=O)O[C@H]1CC[C@H]2[C@@H]3CCC4=CC(=O)CC[C@]4(C)[C@H]3CC[C@]12C` [Testosterone Enanthate] was run?
Its value is -0.174.

How did the “nuclear count per well” value turn out when `C[C@@H]1O[C@@H](O[C@H]2C[C@@H](O)[C@]3(CO)[C@H]4[C@H](O)C[C@]5(C)[C@@H](C6=CC(=O)OC6)CC[C@]5(O)[C@@H]4CC[C@]3(O)C2)[C@H](O)[C@H](O)[C@H]1O` [Ouabain] was run?
The value was -2.68.

How did the “nuclear count per well” value turn out when `O=c1[nH]c2ccccc2n1C1CCN(CCCC(c2ccc(F)cc2)c2ccc(F)cc2)CC1` [Pimozide] was run?
The value was 0.329.

How did the “nuclear count per well” value turn out when `O=C1CC[C@@]2(O)[C@H]3Cc4ccc(O)c5c4[C@@]2(CCN3CC2CC2)[C@H]1O5` was run?
Its value is -0.142.

How did the “nuclear count per well” value turn out when `COC1=CC(=O)O[C@@H](/C=C/c2ccc3c(c2)OCO3)C1` [Methylsticin] was run?
Its value is -0.809.
